Screening data from PubChem.
TDP1 cell noCPT: qHTS for Inhibitors of human tyrosyl-DNA phosphodiesterase 1 (TDP1): qHTS in cells in absence of CPT; hit rate 15% among 420,000; DT40 Tdp1-/- hTDP1 cells, no CPT, ATP luminescence, 48 h; Potency, µM (highest dose often 46.2 µM), for the others: top-dose activity change, negative = growth inhibition, actives largely listed as inhibitors; further: potency means the concentration at half of the fitted maximal effect; nearly all actives have a fitted effect of over 55% in size
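Chicken DT40 Tdp1-/- cells complemented with human TDP1, screened without camptothecin (DMSO vehicle only), 400 cells/well. Compounds pin-transferred, cells incubated at 37 °C for at least 48 hr. Growth read as ATP-dependent luminescence (CellTiter-Glo, 30 min at RT).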
HT1080-NT tox: kills 2HG-producing HT-1080-NT fibrosarcoma cells. Potency, µM (highest dose often 46.1 µM), inactives show at the top dose activity, negative = less viability, most hits filed as cytotoxic. HT-1080-NT fibrosarcoma viability, CellTiter-Glo ATP luminescence, 48 h. hit rate 1.6% among 360,000;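 further: NT is the 2HG producing partner of a matched IDH1 knockdown line; potency means the concentration at half of the fitted maximal effect; 0% = DMSO-treated cells and -100% = media-only wells without cells; nearly all actives have a fitted effect of over 55% in size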
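HT-1080-NT; 750 cells/well; 5% FBS RPMI; 48 h compound, 37 degrees C; CellTiter-Glo luminescence; curve fitting and curve-class assignment.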
HT1080 IDH1KD tx: kills HT-1080 cells with IDH1 knockdown | HT-1080 IDH1 knockdown viability, ATP luminescence, 48 h | Potency, µM (highest dose often 46.1 µM), inactives show at the highest dose activity, negative = toxicity, usual class: cytotoxic | hit rate 2% among 360,000 | AID 686971;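 further: potency means the concentration at half of the fitted maximal effect; 0% = DMSO wells and -100% = cell-free medium wells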
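CellTiter-Glo luminescence after 48 h compound exposure at 37 degrees C of IDH1-knockdown HT-1080 cells in 5% FBS RPMI. %Activity scaled between DMSO wells and cell-free media wells, with curves fitted and assigned curve classes.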
TDP1 cell CPT: growth inhibition of DT40 Tdp1-/-;hTDP1 cells with camptothecin (screen for TDP1 inhibitors); chicken DT40 Tdp1-/-;hTDP1 cells + 20 nM CPT, ATP luminescence, 48 h; Potency, µM (highest dose often 46.2 µM), inactives show at the top dose activity change, negative = growth inhibition, actives largely listed as inhibitors; hit rate 12% among 420,000; further: potency means the concentration at half of the fitted maximal effect; nearly all actives have a fitted effect of over 55% in size
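Chicken DT40 Tdp1-/- cells complemented with human TDP1, 400 cells/well, exposed to compounds plus 20 nM camptothecin for at least 48 h at 37 C; viability read as ATP content by CellTiter-Glo luminescence.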
IL1B secr inh: blocks inflammasome-driven IL-1 beta release. AID 743279. THP-1 LPS/ATP IL-1B secretion, AlphaLISA, 16 h; active compounds read low. activity change, % at 57.5 µM. hit rate 4.7% among 360,000; in the data active means activity change below about -50%; inconclusive means mostly about -30% to -49%
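Secreted IL-1B measured by AlphaLISA bead assay after 16 h compound exposure of THP-1 cells; compounds (final up to 57.5 uM) added 1 h before LPS (250 ng/mL) and ATP (1.25 mM) stimulation; lower signal means less secretion.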
An asterisk follows results filed as active; u = inconclusive; x = not tested or not shown; [ ] = dose if it differs, or a comment. Sampled rows, rich in hits. Any-hit rate of the full collection: about 19%. Unless noted, the call rests on the fitted dose curve; in most records, active means well fitted curve in the direction sought with a large enough effect; inconclusive means small, poorly fitted or top-dose-only effect, or another doubt; inactive means no such curve, though single readings can be large; an effect the other way counts as inactive or inconclusive. Unless noted, on the % scale 0 is the no-effect control and ±100 the full control effect.

SMILES | TDP1 cell noCPT | HT1080-NT tox | HT1080 IDH1KD tx | TDP1 cell CPT | IL1B secr inh
CCOC(=O)c1cnn(-c2cccc(F)c2)c1C1CCNCC1 | -8% | x | x | -28% | x
Cc1cc(N2CCN(C)CC2)nc2ccc(NC(=S)N3CCN(c4ccccn4)CC3)cc12 | u | 16µM* | u | -27% | u
Cc1ccc(-c2cc(C(F)F)nc(S(C)(=O)=O)n2)cc1 | 1.3µM* | 23µM* | 21µM* | 0.92µM* | -102*
N=c1n(CC(=O)c2ccc(Br)cc2)c2ccccc2n1Cc1ccccc1 | 6.5µM* | -23% | -7% | 5.2µM* | -101*
CSc1ccccc1NC(=O)CN1CCN(c2ccccn2)CC1 | u | 0% | -11% | 23µM* | 23
COc1ccc2oc(-c3ccc(C)c(NC(=O)c4ccc(-c5ccccc5[N+](=O)[O-])o4)c3)nc2c1 | 9.2µM* | x | x | 18µM* | x
COc1ccc(OC)c(NC(=O)CCN2C(=O)c3cccc([N+](=O)[O-])c3C2=O)c1 | 23% | 7% | 8% | -4% | 6
O=C(/C=C/[C@H]1O[C@@H](n2ccc(=O)[nH]c2=O)[C@H](O)[C@@H]1O)N[C@@H](Cc1ccccc1)C(=O)O | 17% | 17% | 11% | 7% | 0
Cc1cc(C)n(C(=O)CSc2nc3ccccc3o2)n1 | -1% | 8% | 11% | -6% | 18
CCC(C)c1ccc(NC(=S)NC2CCN(Cc3ccccc3)CC2)cc1 (stereo unspecified) | 7.3µM* | 18µM* | u | 8.2µM* | -94*
CCc1ccccc1NC(=O)Cn1nc(C)c2nn(-c3ccc(Cl)cc3)c(C)c2c1=O | 15µM* | x | x | u | x
O=C(NCc1ccc(Cl)cc1)[C@@H]1CCCN1S(=O)(=O)c1ccc(Cl)cc1 | u | 5% | 4% | u | -8
COc1ccc(/C=C2\Oc3cc(OCC(N)=O)ccc3C2=O)cc1OC | u | -4% | -8% | u | -2
CCC(C)c1ccc(OCC(=O)Nc2ccc3c(c2)C(=O)NC3=O)cc1 (stereo unspecified) | u | 1% | 0% | 2% | -6
O=C(CSc1cccc[n+]1[O-])c1ccccc1Br | 5.2µM* | u | u | 3.7µM* | -29
COC(=O)[C@@H]1CCCN1C(=O)c1c(OC)cc(=O)n2c1CCN(Cc1ccc3nsnc3c1)CC2 | -15% | x | x | 1% | x
COc1cccc(N=Nc2ccc3ccccc3c2O)c1 | u | -1% | 1% | -23% | -4
O=C(O)C(=O)Nc1nc(-c2ccc3c(c2)OCCO3)cs1 | -4% | -2% | 10% | -4% | -10
CCC(=O)NC(c1ccc(OC)c(OC)c1)c1cc(Cl)c2cccnc2c1O (stereo unspecified) | 4.6µM* | u | u | 4.1µM* | -5
COc1ccc(NC(=O)CSc2nc3sc4c(c3c(=O)n2-c2ccc(OC)cc2)CCN(C)C4)cc1 | u | -10% | -14% | -21% | -8
CCn1cc2nc(SCC(=O)Nc3ccccc3C(F)(F)F)n(Cc3ccc(C)cc3)c(=O)c2n1 | 18µM* | x | x | 16µM* | x
COc1ccc(C2C(C#N)=C(N)Oc3c2c(-c2ccccc2)nn3-c2ccccc2)c(OC)c1OC (stereo unspecified) | u | -26% | -12% | -11% | -9
COc1cc(/C=C(\C(=O)O)c2ccc(S(=O)(=O)N3CCCC3)s2)ccc1OCCC(C)C | u | 0% | 0% | 23µM* | 0
COc1ccc(C(=O)Nc2cc3c(cc2N2CCCCC2)n(C)c(=O)n3C)cc1OC | 21µM* | -23% | -22% | u | -30
Cc1ccc2nc(-c3ccccn3)[nH]c2c1 | u | u | 18µM* | u | -4
SMILES | TDP1 cell noCPT | HT1080-NT tox | HT1080 IDH1KD tx | TDP1 cell CPT | IL1B secr inh
COc1ccc(NC(=O)c2cccc(N3CCCS3(=O)=O)c2)c(OC)c1 | 12% | x | x | -24% | x
CCCN(CCC)c1nn2c(=O)c(C(=O)NCc3cc(Br)ccc3OC)cnc2s1 | -29% | x | x | -19% | x
CC1(C(=O)NS(=O)(=O)c2ccc3c(c2)CCO3)CCN1C(=O)CCC1CCCC1 (stereo unspecified) | 3% | 13% | u | -9% | 29
C#CCOCCOCCOCCNc1nc(N2CCN(C(=O)[C@H]([C@@H](C)CC)n3cc([C@@H](N)CC(C)C)nn3)CC2)nc(N2CCN(C(=O)[C@H]([C@@H](C)CC)n3cc([C@@H](N)CC(C)C)nn3)CC2)n1 | u | 1% | 3% | 15µM* | -15
CCCCCCCCCCCCCCCCCCNc1ccn(C2OC(COP(=O)(O)OCC3OC(n4cc(F)c(=O)[nH]c4=O)CC3O)C(O)C2O)c(=O)n1 (stereo unspecified) | 0.041µM* | u | 10µM* | 0.13µM* | -68*
Cc1ccc([N+](=O)[O-])cc1S(=O)(=O)N1CCN(C)CC1 | 3% | 4% | -22% | 14% | 20
CC(C)Oc1ccc(F)cc1-c1cc(C(=O)Nc2ccccc2)[nH]n1 | u | 5% | 25% | u | -69*
CN1C=CC2=C(C#N)C(N)C(C#N)(C#N)[C@H](c3ccccc3)[C@H]2C1 (stereo partly specified) | -27% | -1% | 8% | -29% | -4
Cc1nc([N+](=O)[O-])c(Br)n1Cc1ccc(Cl)c(Cl)c1 | 2.6µM* | u | u | 5.2µM* | -60*
COc1cccc(/C=C/C(=O)NNC(=O)c2ccncc2)c1OC | -4% | -4% | -1% | 2% | -16
CCCCCCSc1cc(-c2nc3ccc(Cl)cn3c2NCCCC)ccc1OC | u | 4% | 14% | u | 0
O=C(CN1CCN(c2ccccn2)CC1)N(c1ccccc1)c1ccc2ccccc2c1 | 18µM* | -2% | -3% | 16µM* | -15
COc1cccc(NCc2cc(=O)oc3cc(C)c(C(C)C)cc23)c1 | -24% | -23% | u | u | -27
O=C1NC[C@@H](CCCCN2C[C@H](Cc3ccc(O)cc3)N(CC3CCCCC3)C(=O)C2=O)N(CC2CCCCC2)C1=O | -17% | 13% | 22% | -8% | 7
O=C(OCC1OC(n2ccc(=O)[nH]c2=O)C(O)C1OC(=O)c1ccccc1)c1ccccc1 (stereo unspecified) | -29% | -10% | -6% | -17% | 20
COCc1ccc(C(=O)N2CCCC(Nc3ccc(C(C)C)cc3)C2)o1 (stereo unspecified) | 18µM* | 6% | 4% | u | -13
Cc1cc(Br)c2c(c1)C(O)(N1CCCCC1C)C(=O)N2 (stereo unspecified) | -29% | -2% | -6% | 1% | -8
CC(=O)Nc1c(C(=O)c2ccc(F)cc2)oc2ccccc12 | u | 7% | 2% | -25% | -30
CSCCC(C(=O)NCc1ccccc1)n1c(C2CCN(C(C)=O)CC2)nc2ccccc21 (stereo unspecified) | u | 13% | 17% | u | -52*
COc1ccc(CC(=O)Nc2c(C(=O)Nc3ccccc3F)oc3ccccc23)cc1 | -24% | x | x | 0% | x
Cc1ccc(Cl)cc1N1CCN(C(=O)CSc2nnc3n2C(C)(C)Cc2ccccc2-3)CC1 | 7.3µM* | -16% | -26% | 9.2µM* | u
CSc1ccccc1C(=O)N(CC1CCCO1)c1c(N)n(Cc2ccccc2)c(=O)[nH]c1=O (stereo unspecified) | -16% | 2% | 0% | 0% | 22
Cn1cc(CN2CCCC(C(=O)Nc3cccc(-c4cc5ccccc5[nH]4)c3)C2)cn1 (stereo unspecified) | u | u | 29µM* | u | -92*
